Experimental data from the supplement of paper PMC6555819.

What was measured:
Experiment in all cases: PBM binding z-score (relative to random genomic background probes); higher = stronger binding; sequences stand for … in GC…GCGATTGACAGCGTAGAATGAAGG
[1] = tested on: FXR:RXRa (NR concentration 270 nM, RXRa partner concentration 90 nM)
Method in brief: (§1)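 Each nuclear receptor dimer, without ligand, was incubated for 1 h on custom Agilent 4×180K protein-binding microarrays. Binding was detected with antibodies against each partner (one per run), and scanned fluorescence was regression-normalized. The binding z-scores are referenced to random human genomic background probes.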

[2] = tested on: LXRa:RXRa (NR concentration 270 nM, RXRa partner concentration 90 nM)
Method in brief: as §1

[3] = tested on: LXRa homodimer (NR concentration 270 nM)
Method in brief: as §1

[4] = tested on: LXRb:RXRa (NR concentration 270 nM, RXRa partner concentration 90 nM)
Method in brief: as §1

[5] = tested on: LXRb homodimer (NR concentration 270 nM)
Method in brief: as §1

[6] = tested on: PPARa:RXRa (NR concentration 270 nM, RXRa partner concentration 90 nM)
Method in brief: as §1

[7] = tested on: PPARg:RXRa (NR concentration 180 nM, RXRa partner concentration 90 nM)
Method in brief: as §1

[8] = tested on: PPARg:RXRa 270nM:90nM, anti-RXR (NR concentration 270 nM, RXRa partner concentration 90 nM)
Method in brief: as §1

[9] = tested on: PPARg:RXRa 30nM:10nM, anti-RXR (NR concentration 30 nM, RXRa partner concentration 10 nM)
Method in brief: as §1

[10] = tested on: PPARg:RXRa 90nM:30nM, anti-RXR (NR concentration 90 nM, RXRa partner concentration 30 nM)
Method in brief: as §1

[11] = tested on: PPARg:RXRa DBDmut IVT, anti-RXR (DBD mutation: RXRa K156A/R161A, NR concentration 270 nM, RXRa partner concentration 90 nM)
Method in brief: as §1

[12] = tested on: PPARg:RXRa IVT, anti-PPARg (NR concentration 270 nM, RXRa partner concentration 90 nM)
Method in brief: as §1

[13] = tested on: PPARg DBDmut:RXRa IVT, anti-PPARg (DBD mutation: PPARg1 K132A/R137A, NR concentration 270 nM, RXRa partner concentration 90 nM)
Method in brief: as §1

[14] = tested on: PPARg DBDmut IVT, anti-PPARg (DBD mutation: PPARg1 K132A/R137A, NR concentration 270 nM)
Method in brief: as §1

[15] = tested on: PPARg homodimer (NR concentration 180 nM)
Method in brief: as §1

[16] = tested on: PXR:RXRa (NR concentration 270 nM, RXRa partner concentration 90 nM)
Method in brief: as §1

[17] = tested on: PXR homodimer (NR concentration 270 nM)
Method in brief: as §1

[18] = tested on: RARa:RXR (NR concentration 270 nM, RXRa partner concentration 90 nM)
Method in brief: as §1

[19] = tested on: RARa homodimer (NR concentration 270 nM)
Method in brief: as §1

[20] = tested on: RARb:RXRa (NR concentration 270 nM, RXRa partner concentration 90 nM)
Method in brief: as §1

Sequence	PBM binding z-score [1]	PBM binding z-score [2]	PBM binding z-score [3]	PBM binding z-score [4]	PBM binding z-score [5]	PBM binding z-score [6]	PBM binding z-score [7]	PBM binding z-score [8]	PBM binding z-score [9]	PBM binding z-score [10]	PBM binding z-score [11]	PBM binding z-score [12]	PBM binding z-score [13]	PBM binding z-score [14]	PBM binding z-score [15]	PBM binding z-score [16]	PBM binding z-score [17]	PBM binding z-score [18]	PBM binding z-score [19]	PBM binding z-score [20]
AGAACGAGGGCAATGAGTTGACAGCACGGGTGGC	0.329	0.24	-0.349	-0.388	-0.581	1.24	1.38	0.8	0.0302	0.423	3.68	2.54	0.168	0.4	-0.106	1.19	2.68	0.713	-0.225	2.12
AATAGTTGGTCAGCTGAGGTCACACACAATTCGG	3.52	3.25	3.1	3.57	1.05	3.81	2.21	2.14	0.525	1.25	1.3	2.86	1.06	0.792	3.85	5.58	2.36	4.78	2.44	3.7
ATCGAAAGGTCGAAGGCGAGTATACCCACCCGAA	4.01	3.3	0.25	2.4	0.608	3.71	2.33	2.5	0.887	1.49	-0.0271	1.19	0.286	0.268	1.03	2.14	-0.132	2.87	0.519	3.57
ATCTCGAGGTAAAGTTCAGTGAAAGATCGATAGA	1.3	1.92	1.04	1.29	0.424	2.4	2.53	3.53	1.91	3.69	0.243	1.24	0.853	0.574	1.21	2.17	1.44	1.34	0.469	2.86
TTACCAAGGTGAGCTGACGTCGTTGATCCAACTC	-0.0042	-0.397	-0.855	-0.446	-0.946	0.149	0.0549	0.41	-0.0176	-0.026	0.771	1.43	-0.733	-0.641	-0.886	-0.363	-0.913	-0.1	-1.03	0.866
CGTCCAAGGTCAAAGATCAGTGAAGAGATGACGG	6.99	5.44	0.528	4.2	1.25	5.75	6.08	6.43	3.08	5.64	3.3	3.88	0.698	-0.108	2.98	4.59	1.01	5.63	1.03	5.16
CAAACTAGGTAAAGAGGTCAAAGTCCGCTTCCCG	4.77	5.01	4.55	4.65	1.08	5.7	6.6	6.92	5.17	7.2	6.78	6.91	3.48	1.44	5.18	5.5	2.02	6.1	1.43	3.95
CGTAAAAGTTCAACTAAGGTAACGTAAAGCACGC	6.53	5.88	4.08	3.97	1.96	4.78	2.86	3.53	1.02	2.58	0.183	1.6	1.17	1.06	2.7	4.97	2.61	3.8	1.67	5.13
ATCCCTAGGTAAAGTTCAGTGAAAGATCGATAGA	0.939	1.71	1.52	1.19	0.53	1.8	2.37	3.48	1.57	3.25	0.383	1.01	0.372	0.771	1.6	1.63	2.29	0.943	1.49	2.39
CTCGTAAGGTCGGTTGAGGTGAGTATACGGATAA	2.14	1.03	-0.261	0.701	-0.404	1.46	0.0124	0.578	-0.175	0.326	0.0738	0.679	-0.123	0.104	0.333	2.72	0.279	1.82	-0.0631	2.29
ATCTCTAGGTAAGTCTCAGTTCAGTGAAGAACGC	0.588	0.489	0.754	0.383	1.26	0.246	-0.297	0.387	0.236	0.632	1.77	1.38	1.04	1.5	1.22	1.23	2.14	0.749	1.44	0.564
TCGAGTAGGTTAGCCGGGGCATTCAGCCAACATA	0.0762	-0.0841	-0.659	0.0461	-1.01	0.893	-0.0642	0.609	0.847	0.701	1.95	1.45	-0.971	-1.01	-0.00962	0.241	-0.374	0.484	-0.48	0.608
AGTCAAAGTTCATCTACGTAACGTAAGATATGCT	6.79	6.21	5.33	3.97	1.6	4.77	6.55	6.3	3.58	5.65	0.41	2.74	1.46	1.88	2.94	4.96	4.87	3.51	1.69	4.85
